Test [1] addresses Mitogen-activated protein kinase 10 (Mus musculus) (UniProt Q61831). Nature of the test: JNK3 AlphaScreen Assay (AID 530; active = well fitted curve in either direction with a large enough effect, not every such curve was filed as active;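 note: kinase came from lysate of stimulated human HepG2 cells; signal reports phosphorylation of biotinylated GST-cJun 1-79 at Ser73 with 10 µM ATP; series mostly up to about 57 µM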). In a few lines:
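Inhibitors reduce antibody binding to phosphorylated biotin-cJun, lowering AlphaScreen luminescence. Lysates from HepG2 cells pre-activated by IL-1beta plus TNF-alpha supplied JNK3; compounds were titrated.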

For test [2], the target named is Cytochrome P450 3A4 (Homo sapiens) (UniProt P08684). The experiment in a line: qHTS Assay for Activators of Cytochrome P450 3A4 (AID 885). Note: nearly all actives have a fitted effect of over 65% in size. In a few lines: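 Steps: enzyme/substrate mix dispensed; compound added, 10 min RT; NADPH regeneration solution added, 60 min RT; luciferin detection buffer stops reaction; 20 min later luminescence measured.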
The target is the same in test [3]. The experiment in a line: qHTS Assay for Inhibitors and Substrates of Cytochrome P450 3A4 (AID 884). Note: potency is the fitted concentration of half-maximal effect; nearly all actives have a fitted effect of over 50% in size. In a few lines: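 20 nM human CYP3A4 with 25 uM Luciferin-PPXE (at KM) in 200 mM KPO4, preincubated 10 min with compound; NADPH regeneration started a 60 min RT reaction. Luciferin detected by luminescence, normalized to 57 uM ketoconazole as full inhibition.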
On the technique in general: In qHTS, concentration-response curves come from the screen itself.

Test [4] concerns the target Lethal(3)malignant brain tumor-like protein 1 (Homo sapiens) (UniProt Q9Y468). The experiment in a line: qHTS Assay for the Inhibitors of L3MBTL1: Hit Validation (AID 540279). Note: potency is the fitted concentration of half-maximal effect; nearly all actives have a fitted effect of over 70% in size. The conditions noted are these: L3MBTL1 methyl-lysine binding inhibition, biochemical qHTS. In a few lines:
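AlphaScreen competition format: 50 nM L3MBTL1 preincubated 30 min at room temperature with 75 nM biotinylated H3(1-15)K9me1 peptide, then compounds added for 30 min, then streptavidin donor and nickel chelate acceptor beads (10 ug/mL final) for 30 min dark.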

Test [5] is described as follows: qHTS Assay for the Inhibitors of L3MBTL1: Hit Validationin AlphaScreen Counterscreen (AID 602224). From the text: The histone code is comprised of many post-translational modifications that occur mainly in histone tail peptides. The identity and location of these marks are read by a variety of histone binding proteins that are emerging as important regulators of cellular differentiation and development and are increasingly being implicated in numerous disease states. Small molecule probes that disrupt the interaction between histone binding proteins and chromatin would enable a systematic chemical biology study of proteins that read the histone code and could potentially reveal new targets for drug discovery. However, no such small molecules are known. This dearth of quality molecular probes can largely be attributed to the novelty of the target class and the lack of screening assays. This proposal details the development of the first high-throughput screening assay for the discovery of inhibitors of methyl-lysine binding proteins and how it can be used to initiate a full-scale discovery effort for antagonists of histone binding proteins. Specifically, this work focuses on an AlphaScreen(tm)-based HTS assay for Malignant Brain Tumor (MBT) domain-containing proteins, which bind to the lower methylation states of lysine residues present in histone tail peptides.
Although AlphaScreen has significant advantages with its utility in a variety of epigenetic target assays, the primary screening data (linked to this assay) should be used with caution due to the prevalence of screening artifacts. An AlphaScreen counterscreen was developed and ran against any putative actives to eliminate non-specific artifacts. […] Compounds that were active in the primary screen were run in this this counterscreen. Compounds that are active in this screen are compounds that are artifacts in the primary screen.
NIH Chemical Genomics Center [NCGC]
NIH Molecular Libraries Probe Centers Network [MLPCN]
Assay Submitter (PI): William Janzen, University of Carolina, Chapel Hill
Biotinylated hexahistidine (b-His6) (PerkinElmer, Waltham, MA) will be added to 1,536-well plates in a 3 uL dispense. Compounds will be added in a 23 nL pin-transfer step, and plates will be incubated at room temperature for 15 min. Streptavidin-coated donor and nickel chelate acceptor AlphaScreen beads will be added (1 uL) for final concentrations of 10 ug/mL each bead and 1 nM b-His6, and plates read as described above (qHTS assay) after a 30 min incubation at room temperature in the dark

Inconclusive results are not listed. The list shows a part of the results. A call without a number means that no potency is given here. The source made the active and inactive calls. Unless noted, calls come from the whole dose curve; as a rule, active = well fitted curve in the direction sought with a large enough effect; inconclusive = small, poorly fitted or top-dose-only effect, or another doubt; inactive = no such curve, though single readings can be large; an effect the other way counts as inactive or inconclusive.

Lethal(3)malignant brain tumor-like protein 1 (Homo sapiens), sequence (Q9Y468 whole entry, looked up): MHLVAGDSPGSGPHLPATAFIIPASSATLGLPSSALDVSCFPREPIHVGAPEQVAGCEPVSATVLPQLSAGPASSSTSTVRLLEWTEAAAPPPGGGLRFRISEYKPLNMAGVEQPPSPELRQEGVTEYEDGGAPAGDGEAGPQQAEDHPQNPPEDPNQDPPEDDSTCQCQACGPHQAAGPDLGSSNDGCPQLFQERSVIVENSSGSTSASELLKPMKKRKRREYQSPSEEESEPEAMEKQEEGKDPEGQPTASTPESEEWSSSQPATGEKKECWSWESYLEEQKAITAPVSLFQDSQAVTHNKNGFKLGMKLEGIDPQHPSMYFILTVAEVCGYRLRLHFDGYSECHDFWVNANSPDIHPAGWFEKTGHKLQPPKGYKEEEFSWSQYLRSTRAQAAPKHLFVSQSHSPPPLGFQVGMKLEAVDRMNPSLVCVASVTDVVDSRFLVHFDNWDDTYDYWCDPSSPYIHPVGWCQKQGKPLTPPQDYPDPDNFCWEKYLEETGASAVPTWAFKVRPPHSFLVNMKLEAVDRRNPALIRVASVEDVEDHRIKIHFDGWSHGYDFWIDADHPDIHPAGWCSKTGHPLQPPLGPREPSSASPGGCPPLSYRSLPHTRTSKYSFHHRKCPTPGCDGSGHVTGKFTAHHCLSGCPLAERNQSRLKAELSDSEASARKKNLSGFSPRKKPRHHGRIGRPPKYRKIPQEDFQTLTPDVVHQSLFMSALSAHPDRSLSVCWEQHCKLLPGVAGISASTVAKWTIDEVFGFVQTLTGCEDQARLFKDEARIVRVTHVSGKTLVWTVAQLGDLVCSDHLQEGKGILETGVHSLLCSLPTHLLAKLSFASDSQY
Cytochrome P450 3A4 (Homo sapiens), sequence (P08684 whole entry, looked up): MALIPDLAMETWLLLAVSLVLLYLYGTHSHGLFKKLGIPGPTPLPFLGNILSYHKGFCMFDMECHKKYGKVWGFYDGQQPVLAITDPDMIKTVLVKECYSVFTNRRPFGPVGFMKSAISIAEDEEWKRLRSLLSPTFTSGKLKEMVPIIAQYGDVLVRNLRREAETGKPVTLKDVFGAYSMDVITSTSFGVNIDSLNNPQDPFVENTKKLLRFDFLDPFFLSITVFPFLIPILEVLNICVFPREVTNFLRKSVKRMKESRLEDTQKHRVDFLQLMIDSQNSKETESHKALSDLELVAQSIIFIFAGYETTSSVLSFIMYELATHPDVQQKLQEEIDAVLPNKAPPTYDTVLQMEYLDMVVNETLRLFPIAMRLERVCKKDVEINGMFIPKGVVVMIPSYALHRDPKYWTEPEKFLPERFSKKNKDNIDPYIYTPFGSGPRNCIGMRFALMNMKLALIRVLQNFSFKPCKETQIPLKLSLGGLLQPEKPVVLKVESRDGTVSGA

With `CC(=O)N1CC=CC1(C)C(=O)O` (stereo unspecified), in test [1], the call was inactive. For the same molecule, the Potency entry in test [2] is “inactive”.
`C[C@]1(C(=O)NCCN2CCOCC2)C=C[C@@H](Cc2ccccc2)N1C(=O)c1ccccc1`: the outcome in test [1] was inactive. For the same molecule, the Potency in test [3] is 7.94 µM (active). Besides, the Potency entry in test [2] is “inactive”.
For the molecule `COCCNC(=O)C1(CC(C)C)C=CCN1C(=O)OC` (stereo unspecified), in test [1], the molecule was classed as inactive. In addition, the Potency entry in test [2] was “inactive”.
Turning to `COC(=O)[C@@]1(C)C=C[C@@H](Cc2ccccc2)N1C(=O)c1ccccc1`, in test [1], the call was inactive. Also, the Potency entry in test [2] was “inactive”.
As to `CC(=O)N1[C@H](C)C=C[C@]1(Cc1ccccc1)C(=O)NCCN1CCOCC1`, in test [1], the molecule was classed as inactive. For the same molecule, in test [3], the Potency was 12.6 µM (active). Also, the Potency entry in test [2] was “inactive”.
As for `COC(=O)c1ccc(C(NC(=O)OCc2ccccc2)/C(F)=C/[C@@H](C)C(=O)NCc2cccnc2)cc1` (stereo partly specified), the result in test [1] was inactive. Besides, in test [3], the Potency is 1.26 µM (active). Also, the Potency result in test [2] was “inactive”.
As to `O=C1C(Cl)=C(NC2CCc3ccccc32)C(=O)c2ncccc21` (stereo unspecified), the result in test [1] was inactive. Moreover, the Potency in test [3] is 1.58 µM (active). Further, the Potency result in test [2] was “inactive”.
As for `CCCCCCN(C(=O)CCCCCN1C(=O)NC(c2ccc(-c3ccccc3)cc2)C(C(=O)OCc2ccccc2)=C1C)C(C(=O)NCCCC)c1cccc(C(=O)OC)c1` (stereo unspecified), the outcome in test [1] was inactive. In addition, the Potency entry in test [2] was “inactive”.
Regarding `CCCCCCN(C(=O)CCCCCN1C(=O)NC(C2CC2)C(C(=O)OCc2ccccc2)=C1C)C(C(=O)NCCCC)c1ccc(OCC(=O)OC)c(C(=O)OC)c1` (stereo unspecified), in test [1], the result was inactive. Moreover, the Potency in test [3] was 3.98 µM (active). In test [2], the Potency result was “inactive”.
In the case of `COC(=O)CCCCCN1C(=O)NC(c2ccccc2)C(C(=O)OCc2ccccc2)=C1C` (stereo unspecified), in test [1], the outcome was inactive. Also, the Potency entry in test [2] is “inactive”.
With `CCC[C@@H]1C[C@@]1(CCC)[C@@H](NC(=O)c1ccccc1)c1ccc(C(=O)OC)cc1`, the molecule was called inactive in test [1]. The Potency in test [3] is 6.31 µM (active). Moreover, the Potency entry in test [2] is “inactive”.
`C[C@@H]1C=C[C@](Cc2ccccc2)(C(=O)NCC2CC2)N1C(=O)c1ccccc1`: the molecule was called inactive in test [1]. Also, the Potency in test [3] was 12.6 µM (active). Besides, the Potency entry in test [2] was “inactive”.
In the case of `COC(=O)CNC(=O)C1(CC(C)C)C=CCN1C(=O)c1ccccc1` (stereo unspecified), the outcome in test [1] was inactive. Also, the Potency result in test [2] is “inactive”.
Consider `CC(=O)N1C2(C=CC1(C)C(=O)NCc1ccccn1)CCCCC2` (stereo unspecified), for which the outcome in test [1] was inactive. In addition, the Potency in test [3] is 12.6 µM (active). Further, the Potency entry in test [2] was “inactive”.
`CC(=O)N1[C@H](C)C=C[C@]1(Cc1ccccc1)C(=O)O`: the molecule was classed as inactive in test [1]. In addition, in test [2], the Potency result was “inactive”.
With `CC1(C(=O)NCCN2CCOCC2)C=CCN1C(=O)c1ccccc1` (stereo unspecified), the molecule was classed as inactive in test [1]. Besides, the Potency entry in test [2] was “inactive”.
Take `COC(=O)CCCCCN1C(=O)NC(CC2CC2)C(C(=O)OCc2ccccc2)=C1C` (stereo unspecified): the molecule was called inactive in test [1]. Further, the Potency result in test [2] was “inactive”.
As for `C[C@@H]1C=C[C@](Cc2ccccc2)(C(=O)NCCCNc2ncc(C(F)(F)F)cc2Cl)N1C(=O)c1ccccc1`, the molecule was classed as inactive in test [1]. For the same molecule, in test [2], the Potency result was “inactive”.
For the molecule `Oc1ccc(N=Nc2nccs2)c(O)c1`, the Potency in test [4] was 16.8 µM (active). Also, the molecule was classed as inactive in test [5].
For `COC(=O)[C@@]1(Cc2ccc(F)cc2)[C@H]2c3cc(C(=O)N4CCCC4)n(Cc4ccc(S(C)(=O)=O)cc4)c3C[C@H]2CN1C(=O)c1ccccc1`, in test [1], the molecule was classed as inactive. Moreover, the Potency result in test [2] was “inactive”.
`COC(=O)c1ccc(C(NC(=O)OCc2ccccc2)/C(F)=C/[C@@H](C)C(=O)NCc2cc(C)on2)cc1` (stereo partly specified): the result in test [1] was inactive. Also, in test [2], the Potency entry was “inactive”.
In the case of `CCCCCCN(C(=O)CCCCCN1C(=O)NC(c2ccc(-c3ccccc3)cc2)C(C(=O)OCc2ccccc2)=C1C)C(C(=O)NCCCC)c1ccccc1` (stereo unspecified), the molecule was called inactive in test [1]. The Potency result in test [2] was “inactive”.
On to `CC(C)CC1(C(=O)NCc2ccccn2)C=CCN1C(=O)c1ccccc1` (stereo unspecified), for which the result in test [1] was inactive. For the same molecule, the Potency entry in test [2] is “inactive”.
Take `COCCNC(=O)[C@H](C)/C=C/C(NC(=O)OCc1ccccc1)c1ccc(C(=O)OC)cc1` (stereo partly specified): the call in test [1] was inactive. Besides, the Potency entry in test [2] was “inactive”.
Turning to `COC(=O)CNC(=O)[C@@]1(C)C=C[C@@H](Cc2ccccc2)N1C(C)=O`, in test [1], the molecule was classed as inactive. In test [2], the Potency entry is “inactive”.
Turning to `CC(C)(C)OC(=O)NCCCCCNC(=O)c1[nH]cnc1C(=O)Nc1nccs1`, in test [4], the Potency was 7.52 µM (active). The outcome in test [5] was inactive.
For `COC(=O)N1[C@H](C)C=C[C@]1(Cc1ccccc1)C(=O)NCc1ccccn1`, the molecule was called inactive in test [1]. For the same molecule, in test [2], the Potency entry is “inactive”.
Turning to `CCCCNC(=O)C(c1ccc(OCC(=O)OC)c(C(=O)OC)c1)N(CCC1=CCCCC1)C(=O)CCCCCN1C(=O)NC(c2ccc(-c3ccccc3)cc2)C(C(=O)OCc2ccccc2)=C1C` (stereo unspecified), the molecule was classed as inactive in test [1]. The Potency result in test [2] is “inactive”.
For `CC(C)NC(=O)[C@H]1C[C@@H]1[C@H](NC(=O)OCc1ccccc1)c1ccccc1`, in test [1], the outcome was inactive. For the same molecule, the Potency result in test [2] was “inactive”.
On to `COC(=O)c1ccc(C(/C=C/[C@@H](C)C(=O)N(C)C)NC(=O)OCc2ccccc2)cc1` (stereo partly specified), for which the result in test [1] was inactive. Moreover, in test [2], the Potency entry is “inactive”.
For the molecule `CCN(C(=O)Cc1nc(N)n[nH]1)C1(C(=O)Nc2ccccc2)CCCCC1`, the Potency in test [4] was 26.7 µM (active).
Turning to `CC1=C(C(=O)OCc2ccccc2)C(c2ccc(C(F)(F)F)cc2)NC(=O)N1CCCCCC(=O)O` (stereo unspecified), the result in test [1] was inactive. In addition, in test [2], the Potency entry was “inactive”.

The values above are taken from PubChem BioAssay (NCATS).
